Whole data set: some 39,000 sequences, median “fluorescence intensity (a.u.)” near 4,300, cut for the highest 2% near 39,000. What follows is part of a selection rich in the highest values, with near analogues and random picks from the rest.
These sequences were tested against T1, OsSMF1 (Oryza sativa, UniProt Q6ZLB0 1-436) (assay: protein-binding microarray (RPBM); PBS, 2% BSA, 51.3 ng/ul salmon testes DNA, 50 uM zinc acetate, 200 nM TF, 25 C, 1 h; high values mean tight binding). Details: protein: recombinant; tags: N-terminal polyhistidine and DsRed monomer fusion (pET32a); chain copies: 2; label: CyDye5-dUTP incorporated in the synthesized complementary strand; 3' TTTTT single-stranded linker to array surface; dsDNA, one strand shown.
T1 sequence: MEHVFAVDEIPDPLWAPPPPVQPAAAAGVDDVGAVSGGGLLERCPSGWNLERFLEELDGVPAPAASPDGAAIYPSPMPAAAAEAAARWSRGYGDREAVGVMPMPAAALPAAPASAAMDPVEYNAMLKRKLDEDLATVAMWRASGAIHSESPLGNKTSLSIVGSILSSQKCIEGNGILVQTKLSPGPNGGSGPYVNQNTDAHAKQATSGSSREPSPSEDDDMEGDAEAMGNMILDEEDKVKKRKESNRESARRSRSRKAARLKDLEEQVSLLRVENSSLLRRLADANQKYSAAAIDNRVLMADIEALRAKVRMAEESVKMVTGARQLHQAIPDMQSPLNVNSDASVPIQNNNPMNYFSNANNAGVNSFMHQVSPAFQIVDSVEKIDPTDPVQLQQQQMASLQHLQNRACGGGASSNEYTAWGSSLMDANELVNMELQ
Procedure, shortened: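 Ni–NTA purification followed expression in E. coli BL21-CodonPlus of transcription factors fused N-terminally to a polyhistidine tag and DsRed. At 200 nM in PBS with 2% BSA, salmon testes DNA and 50 µM zinc acetate, the protein was incubated for 1 h at 25 °C with a custom Agilent array that had been primer-extended with Cy5-dUTP and blocked with 2% BSA. After washing, the array was read on an Axon 4000B scanner. The binding signal is per-feature fluorescence intensity in arbitrary units.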
For “CGTCGTCGCCGCCGCCGCCCTCTGCGTCGACGCTGCGGCACGGAGTCACCTAGTGCAG”, the binding signal was 3220 fluorescence intensity (a.u.).
In the case of “ATAGCATCCTGTACACTCAAGTCATCCCTGACACACACACCGGAGTCACCTAGTGCAG”, the binding signal is reported as 3850 fluorescence intensity (a.u.).
“GAAGGAATTGGATTGAATCAGAAAGGGGATCGATTCGATGCGGAGTCACCTAGTGCAG” was tested, and the binding signal was 45200 fluorescence intensity (a.u.).
“CGGCCCACCCACCAACCACCACCACCACCACCACACCCGCCGGAGTCACCTAGTGCAG” was tested, and the binding signal was 3740 fluorescence intensity (a.u.).
For “GTTGTCAGTTGGATAGAACCAGTCCAGGAACGTGTGGCCCCGGAGTCACCTAGTGCAG”, the binding signal was 3240 fluorescence intensity (a.u.).
With “TTCTCTTCCAAAGGAAATGTATAAATCCACCATTAACTTTCGGAGTCACCTAGTGCAG” the binding signal was 19900 fluorescence intensity (a.u.).
With “CTTTTGGCAAAATCCGTGATGCAGCATCGATCCCTGTCAACGGAGTCACCTAGTGCAG” the binding signal was 39800 fluorescence intensity (a.u.).
“AAAAGTAATTTATAAATAAAATTTCTATATACGTGTTCTTCGGAGTCACCTAGTGCAG” was tested, and the binding signal was 3220 fluorescence intensity (a.u.).
With “GGTTGCCATATTTGCTTGTTATGCCGATGTGGACAAGCTTCGGAGTCACCTAGTGCAG” the binding signal was 5600 fluorescence intensity (a.u.).
For “ATCACTCTACTTTGTCTGTGTCATATTATAAGCTGCTTGACGGAGTCACCTAGTGCAG”, the binding signal was 5640 fluorescence intensity (a.u.).
“ATGTTTAGTTCCACGTCAAAATTGGAAGTTTGAAGAAATTCGGAGTCACCTAGTGCAG” was tested, and the binding signal was 3980 fluorescence intensity (a.u.).
With “ACCAAATTTTAGCAATACCAAAATTTTGGCATAGTTGCCACGGAGTCACCTAGTGCAG” the binding signal was 7010 fluorescence intensity (a.u.).
For “GCCAGGTGGGCTGGCGCTGAGTGTCCCACGGTCAGCGCCACGGAGTCACCTAGTGCAG”, the binding signal was 4010 fluorescence intensity (a.u.).
With “GTGATTTATCCGAGCAGAGTGGCGGCGGCTTCGCCGAGTACGGAGTCACCTAGTGCAG” the binding signal was 39600 fluorescence intensity (a.u.).
For “GAGAGCTCCCTTTTCGTACCACCTCGCCGCGTCGGCTGCTCGGAGTCACCTAGTGCAG”, the binding signal was 4870 fluorescence intensity (a.u.).
“TGGTAAGGTTGAAAATGGCATCAAAGTGAACAGGCCCTCACGGAGTCACCTAGTGCAG” was tested, and the binding signal was 22200 fluorescence intensity (a.u.).
For “TCCTTTGGAACATAAAAGTGACGTAGGCATGCAAATTTGTCGGAGTCACCTAGTGCAG”, the binding signal was 13700 fluorescence intensity (a.u.).
In the case of “GGTCCGGTGTGACACTGTGACCCCGCCGTAACCCCGTAACCGGAGTCACCTAGTGCAG”, the binding signal is reported as 4060 fluorescence intensity (a.u.).
For “CCAACCAACATCCCACATCGAACCATGCATTATTTATGAACGGAGTCACCTAGTGCAG”, the binding signal was 17300 fluorescence intensity (a.u.).
With “TGGATAAGGATGTGTGAGACGTGTGATCTTTACTTGTTGGCGGAGTCACCTAGTGCAG” the binding signal was 3980 fluorescence intensity (a.u.).
For “TTTGAAACCCCTCCTCCTCCTCCTTCCCCAACACACAATCCGGAGTCACCTAGTGCAG”, the binding signal was 3250 fluorescence intensity (a.u.).
“ACTGCCGGTTCAACTGCTCCACGGCTCCACTCCACGCATCCGGAGTCACCTAGTGCAG” was tested, and the binding signal was 43300 fluorescence intensity (a.u.).
In the case of “CCAGTAATCCTCCTCCTGCTGCCTCAGCTCCTCTTCTGTACGGAGTCACCTAGTGCAG”, the binding signal is reported as 50800 fluorescence intensity (a.u.).
In the case of “CTTGTGGCCCATTAATGGCTCGCGTCGGCCTAATTTTGTGCGGAGTCACCTAGTGCAG”, the binding signal is reported as 4450 fluorescence intensity (a.u.).
In the case of “CTTGAAGGAAAACAAGTATAAGGTTCATCCTCATCATCACCGGAGTCACCTAGTGCAG”, the binding signal is reported as 3270 fluorescence intensity (a.u.).
For “TGAAAATCGCATACTAATTAGCTATTAGTCATGAGCTCTTCGGAGTCACCTAGTGCAG”, the binding signal was 3590 fluorescence intensity (a.u.).
“TTATGAGTTTAGAGGGATGATTAGGATACATGGGAATTTTCGGAGTCACCTAGTGCAG” was tested, and the binding signal was 22200 fluorescence intensity (a.u.).
With “CGGGTAGGCGAACACGTCGCTGACGCCGCACCGCTCCAGCCGGAGTCACCTAGTGCAG” the binding signal was 6760 fluorescence intensity (a.u.).
In the case of “GGGCTCCCAGTATAGCTTAGGTTGATTTAATTATGGTTAACGGAGTCACCTAGTGCAG”, the binding signal is reported as 49500 fluorescence intensity (a.u.).
For “GTATTGTGTGTATTTATACATCATGAAAGAATAGAATAAACGGAGTCACCTAGTGCAG”, the binding signal was 28600 fluorescence intensity (a.u.).
For “GTGGGCTTAGACGGCCCAGTCATGACCCTTTCATTTCGTGCGGAGTCACCTAGTGCAG”, the binding signal was 3440 fluorescence intensity (a.u.).
For “AGCAGGAGAAGGGACCGAGAGAAGAGTCGCAGAGAGAGAGCGGAGTCACCTAGTGCAG”, the binding signal was 3660 fluorescence intensity (a.u.).
In the case of “CCGTCTTCTTCCTCCACGTTCCTATCCATGGCGCCAGTTCCGGAGTCACCTAGTGCAG”, the binding signal is reported as 41400 fluorescence intensity (a.u.).
“AGCAGACTCCACGTCGTCACCAACTTCCTTCCTCCTGGTCCGGAGTCACCTAGTGCAG” was tested, and the binding signal was 11300 fluorescence intensity (a.u.).
In the case of “GCTCCCTCGACGACCTCGTCAAGTCCCTCCGCGCCGACCCCGGAGTCACCTAGTGCAG”, the binding signal is reported as 4170 fluorescence intensity (a.u.).
In the case of “CAAGTGGGGACAGCGCCACGTGCGCGCTCGCTCTTCTCCACGGAGTCACCTAGTGCAG”, the binding signal is reported as 11500 fluorescence intensity (a.u.).
With “ATCAGCTAAGGCCAATCGGTGGATTACACACATTGGGTTCCGGAGTCACCTAGTGCAG” the binding signal was 47600 fluorescence intensity (a.u.).
“ACCGGGTTCCACATGTCATACACACATTACGTCTTGGAGTCGGAGTCACCTAGTGCAG” was tested, and the binding signal was 4450 fluorescence intensity (a.u.).
With “GGTGCCCTAATAAGTACGGTGGTTGAACATTACACAATTCCGGAGTCACCTAGTGCAG” the binding signal was 3770 fluorescence intensity (a.u.).
In the case of “CCGGTCGGTACTAGTTCGGGGCGTGACACATGGTAGTTATCGGAGTCACCTAGTGCAG”, the binding signal is reported as 4000 fluorescence intensity (a.u.).
With “ACTATTGTTTGGTAGTAAAATTGATAATTAAATGACTATACGGAGTCACCTAGTGCAG” the binding signal was 40900 fluorescence intensity (a.u.).
For “TTTGATGCTGATTATAGGAAAATGTAAATGTTTCTATATACGGAGTCACCTAGTGCAG”, the binding signal was 39500 fluorescence intensity (a.u.).

From publication PMC7819943, “Rice protein-binding microarrays: a tool to detect cis-acting elements near promoter regions in rice”
